High-throughput results deposited in PubChem BioAssay by Center for Chemical Genomics, University of Michigan.
Shown is part of a subset that was picked to be rich in hits.
Dicer processing: blocks human Dicer maturation of pre-miR-21; cat-ELCCA pre-miR-21 Dicer processing, chemiluminescence; hits give high values; z-score at 25 µM; 47,000 compounds, 6% hits; AID 1347074; in the data active means z-score above about 3, passing the limit was not always enough;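 further: higher signal means more uncleaved substrate so more Dicer inhibition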
Target sequence (Q9UPY3 whole entry, looked up): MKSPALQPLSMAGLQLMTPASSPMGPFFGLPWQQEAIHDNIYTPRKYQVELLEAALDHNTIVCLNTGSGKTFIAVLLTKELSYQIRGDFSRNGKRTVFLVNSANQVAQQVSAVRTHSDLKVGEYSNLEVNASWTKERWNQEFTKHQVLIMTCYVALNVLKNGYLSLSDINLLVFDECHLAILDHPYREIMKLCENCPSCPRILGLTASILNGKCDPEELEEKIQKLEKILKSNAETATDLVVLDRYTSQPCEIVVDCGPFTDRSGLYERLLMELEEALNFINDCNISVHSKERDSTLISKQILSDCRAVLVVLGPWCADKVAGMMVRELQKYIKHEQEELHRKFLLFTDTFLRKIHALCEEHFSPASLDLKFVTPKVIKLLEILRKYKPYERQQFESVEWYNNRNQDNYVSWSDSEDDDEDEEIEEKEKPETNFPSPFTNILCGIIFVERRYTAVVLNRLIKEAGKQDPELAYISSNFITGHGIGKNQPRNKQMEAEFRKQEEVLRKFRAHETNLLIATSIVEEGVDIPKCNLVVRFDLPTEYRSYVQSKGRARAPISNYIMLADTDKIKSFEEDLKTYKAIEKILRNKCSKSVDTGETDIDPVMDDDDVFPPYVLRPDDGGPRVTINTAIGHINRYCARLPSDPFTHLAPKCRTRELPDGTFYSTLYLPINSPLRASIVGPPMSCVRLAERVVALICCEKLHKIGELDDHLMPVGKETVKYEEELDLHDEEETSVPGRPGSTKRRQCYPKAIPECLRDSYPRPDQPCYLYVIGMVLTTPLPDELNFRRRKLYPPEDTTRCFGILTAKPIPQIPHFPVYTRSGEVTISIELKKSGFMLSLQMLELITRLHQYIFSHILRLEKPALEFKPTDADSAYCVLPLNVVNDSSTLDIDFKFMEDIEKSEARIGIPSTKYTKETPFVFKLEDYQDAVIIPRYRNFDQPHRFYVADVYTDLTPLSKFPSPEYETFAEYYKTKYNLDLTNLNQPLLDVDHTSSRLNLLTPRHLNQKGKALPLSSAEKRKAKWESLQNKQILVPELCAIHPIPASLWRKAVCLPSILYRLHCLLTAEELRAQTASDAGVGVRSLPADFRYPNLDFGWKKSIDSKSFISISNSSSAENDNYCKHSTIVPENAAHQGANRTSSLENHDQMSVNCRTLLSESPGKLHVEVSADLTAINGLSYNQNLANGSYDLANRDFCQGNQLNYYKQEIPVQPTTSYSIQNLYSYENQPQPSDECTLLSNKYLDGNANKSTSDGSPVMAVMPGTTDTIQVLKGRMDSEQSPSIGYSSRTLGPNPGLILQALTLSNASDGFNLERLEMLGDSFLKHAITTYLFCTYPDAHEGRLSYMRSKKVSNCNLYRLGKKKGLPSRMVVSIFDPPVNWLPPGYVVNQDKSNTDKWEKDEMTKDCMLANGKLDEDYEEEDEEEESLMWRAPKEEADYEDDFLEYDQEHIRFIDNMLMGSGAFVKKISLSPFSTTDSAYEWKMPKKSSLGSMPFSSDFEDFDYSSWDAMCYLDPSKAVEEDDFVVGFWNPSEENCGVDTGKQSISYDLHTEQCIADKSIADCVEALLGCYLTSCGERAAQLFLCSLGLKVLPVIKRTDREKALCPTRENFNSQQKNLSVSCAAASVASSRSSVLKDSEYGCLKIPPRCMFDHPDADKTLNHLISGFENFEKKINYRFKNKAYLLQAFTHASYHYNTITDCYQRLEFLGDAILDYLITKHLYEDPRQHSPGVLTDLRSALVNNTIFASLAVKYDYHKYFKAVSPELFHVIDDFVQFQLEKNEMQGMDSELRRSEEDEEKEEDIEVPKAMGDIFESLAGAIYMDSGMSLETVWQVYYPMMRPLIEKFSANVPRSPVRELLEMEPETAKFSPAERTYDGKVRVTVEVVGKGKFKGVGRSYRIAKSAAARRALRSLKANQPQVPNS
A number is an active result; - = inactive.

SMILES	Dicer processing
Cn1c(-c2ccc(F)cc2)cnc1NCc1cc(Cl)ccc1O	5.6
CCCc1c(C)c(C#N)c2nc3ccccc3n2c1NCc1cccnc1	-
N#C/C(=N\Nc1ccc(F)cc1)C(=O)NCC1CCCO1 (stereo unspecified)	3.8
O=c1[nH]cnc2c1cnn2-c1ccc(F)cc1	-
COc1cccc(=O)c2c(C)n(-c3ccc(C(=O)O)cc3)c(C)c12	-
CC(Sc1nc2c(N)ncnc2n1Cc1ccccc1)C(=O)O (stereo unspecified)	-
CC(=O)Nc1ccc2nc(-c3ccc(-c4nc5ccc(NC(C)=O)cc5[nH]4)cc3)[nH]c2c1	-
Cn1c(=O)c2c(nc(CN(Cc3ccccc3)Cc3ccccc3)n2CC(=O)C(C)(C)C)n(C)c1=O	-
COc1cc(/C=N/NC(=O)c2cc(-c3ccccc3)sc2N)cc(OC)c1OC	-
COc1ccc(OC)c(CN2CCN(C3CCCCC3)CC2)c1	3.1
CCOC(=O)Cn1cc(C#N)c(=O)[nH]c1=O	-
Cc1ccc(-c2cnc(NCc3cc(Br)ccc3F)n2C)cc1	-
O=C(NCc1cccnc1)c1nn2c(C(F)(F)F)cc(-c3ccc(F)cc3)nc2c1Cl	3.1
CCC(=O)N1N=C(c2ccco2)CC1c1cn(-c2ccccc2)nc1-c1cccs1 (stereo unspecified)	-
Cc1nn(S(=O)(=O)c2ccc(-c3cc(C(F)(F)F)n(C)n3)s2)c(C)c1Br	-
CN(C)c1ccc(C=C(c2ccc(N)cc2)c2ccc(N)cc2)cc1	6.36
CCOC(=O)C(=CNc1ccc(C(=O)O)cn1)C(=O)OCC	-
CCOC(=O)c1c(NC(=O)CN2CCc3ccccc32)sc2c1CCN(C(=O)OCC)C2	-
COC(=O)C12CC3CC(C1)CC(C(=O)OC)(C3)C2	-
CCOC(=O)c1c(C)oc2ccc(O)c(CN(C)C)c12	4
CCN(C(=S)Nc1ccc(C)cc1)c1ccccc1	-
Cc1nn(Cc2nnc(SCC(=O)C(C)(C)C)o2)c(C)c1Br	-
CNC(=S)NNC(=O)c1ccccc1Cl	-
CCCCCOC(=O)C1=C(C)NC2=C(C(=O)CC(C)(C)C2)C1c1cccc(O)c1 (stereo unspecified)	-
CCCC1/C(=N\O)CC(c2ccccc2)NC1c1ccccc1 (stereo unspecified)	-
SMILES	Dicer processing
N#Cc1c(SCC(=O)c2ccccc2)nc2c(c1/C=C\c1ccccc1)CCC2	-
CCOC(=O)C1=C(C(=O)OCC)SC(=C2C(=S)C(C)(C)Nc3ccc(C)cc32)S1	-
CCSc1sc(C#N)c2c1C(=O)CC(C)(C)C2	3.61
Cc1ccc(C(=O)OC2=CC(=O)c3ccccc3C2=O)cc1	-
Cc1ccc(N2C(=O)C3C4C=CC(C4)C3C2=O)nc1 (stereo unspecified)	-
COc1c(C[C@H](NC(C)=O)C(=O)O)cccc1OCC1CCCC1	-
Cc1nc2c(cnn2-c2ccccc2)c(=O)o1	-
COc1cccc(NC(=S)NCCO)c1	-
CCOc1cc(C2NC(C(=O)O)CS2)ccc1OCc1ccc(F)cc1 (stereo unspecified)	-
CCc1oc(C(=O)O)cc1CN(CC)CC	-
CCCCSCc1nc2c(c(=O)[nH]1)C1(CCCC1)Cc1ccccc1-2	-
N=C(N)c1ccc(C(F)(F)F)cc1	-
O=C1c2cccc3c(N4CCOCC4)ccc(c23)C(=O)N1c1cc(Cl)ccc1O	8.3
O=C(CSc1nc2c(Cl)cc(Cl)cc2s1)Nc1ccc(Cl)cc1	-
CCOc1ccc(OCc2ccc(C(=O)NC(C)(C)C)o2)cc1	3.4
C=CCOc1ccc(/C(O)=C2/C(=O)C(=O)N(CCOC)C23C(=O)N(CC)c2ccccc23)cc1C (stereo unspecified)	6
COc1cc(C2c3c(oc4ccccc4c3=O)C(=O)N2Cc2ccc(F)cc2)ccc1O (stereo unspecified)	-
CSc1cccc(NC2OC(=O)c3ccccc32)c1 (stereo unspecified)	-
O=C1C(Oc2ccc(Cl)cc2)C(c2ccc3c(c2)OCO3)N1CC1CCCO1 (stereo unspecified)	-
CC(=O)C1C(=O)c2cccc([N+](=O)[O-])c2C1=O (stereo unspecified)	-
CCOC(=O)N/N=C/c1cccc(O)c1	-
NS(=O)(=O)c1ccc(NC(=O)CCCC(=O)O)cc1	-
Cc1ccc(S(=O)(=O)N2CCN(S(=O)(=O)c3ccccc3)C2c2ccc(N(C)C)cc2)cc1 (stereo unspecified)	-
